Assay [1] has as its target Cellular tumor antigen p53 (Homo sapiens) (UniProt P04637). In words: Primary qHTS for small molecule compounds that upregulate eGFP-tagged delta133p53alpha (in N-terminal) cells. (AID 2060322).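 Further: cells pre-induced with doxycycline then dosed without doxycycline; 0% = DMSO vehicle and 100% = reference activator; nearly all actives have a fitted effect of over 75% in size.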 The conditions noted are these: NCI-H358 eGFP-delta133p53alpha fluorescence, 24 h; activation: hits give high values. In short, it runs like this: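 NCI-H358 cells pre-induced 24 h with 10 ng/ml doxycycline for eGFP-delta133p53alpha, plated dox-free and exposed 24 h at 37C to titrated compounds. Fixed, Hoechst-stained; gated GFP peak intensity by laser scanning cytometry, normalized to DMSO (0%) and 57.5 uM 5-azacytidine (100%).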
A general note: Quantitative high-throughput screening tests each substance at several concentrations.

Assay [2] addresses Aldehyde dehydrogenase, mitochondrial (Homo sapiens) (UniProt P05091). In words: qHTS for Inhibitors of the Aldehyde Dehydrogenase Family (ALDH2) Primary screen (AID 2061308).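 Further: plate controls were vehicle for no effect and reference inhibitor for full effect; nearly all actives have a fitted effect of over 55% in size.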 The following applies: ALDH2 enzyme inhibition qHTS, 1536-well; series mostly up to 56 µM.
Assay [3] deals with Retinaldehyde dehydrogenase 3 (Homo sapiens) (UniProt P47895). In words: qHTS for Inhibitors of the Aldehyde Dehydrogenase Family (ALDH1A3) Confirmatory screens (AID 2061311). Further: potency means the concentration at half of the fitted maximal effect; nearly all actives have a fitted effect of over 60% in size. The conditions noted are these: ALDH inhibition qHTS; series mostly up to 46 µM.
Assay [4] has the same target. In words: qHTS for Inhibitors of the Aldehyde Dehydrogenase Family (ALDH1A3) Validation screen (AID 2061312). Further: potency means the concentration at half of the fitted maximal effect; nearly all actives have a fitted effect of over 45% in size. The conditions noted are these: ALDH1A3 enzyme inhibition qHTS validation, fluorescence; series mostly up to 84.7 µM.
The target is the same in assay [5]. In words: qHTS for Inhibitors of the Aldehyde Dehydrogenase Family (ALDH1A3) Primary screen (AID 2061315). Further: potency means the concentration at half of the fitted maximal effect. The following applies: ALDH inhibition qHTS; series mostly up to 56 µM.
Assay [6] concerns the target Retinal dehydrogenase 2 (Homo sapiens) (UniProt O94788). In words: qHTS for Inhibitors of the Aldehyde Dehydrogenase Family (ALDH1A2) Confirmation screens (AID 2061314). Further: on the % scale 0 is the no-effect control and ±100 the full control effect; nearly all actives have a fitted effect of over 65% in size. The following applies: ALDH1A2 enzyme inhibition qHTS confirmation; series mostly up to 45.9 µM.

Results filed as inconclusive are left out. Values without a mark were called inactive. Calls of active or inactive are those of the source. The call rests on the fitted dose curve; in most records, active means well fitted curve in the direction sought with a large enough effect; inconclusive means small, poorly fitted or top-dose-only effect, or another doubt; inactive means no such curve, though single readings can be large; an effect the other way counts as inactive or inconclusive.

Cellular tumor antigen p53 (Homo sapiens), sequence (P04637 whole entry, looked up): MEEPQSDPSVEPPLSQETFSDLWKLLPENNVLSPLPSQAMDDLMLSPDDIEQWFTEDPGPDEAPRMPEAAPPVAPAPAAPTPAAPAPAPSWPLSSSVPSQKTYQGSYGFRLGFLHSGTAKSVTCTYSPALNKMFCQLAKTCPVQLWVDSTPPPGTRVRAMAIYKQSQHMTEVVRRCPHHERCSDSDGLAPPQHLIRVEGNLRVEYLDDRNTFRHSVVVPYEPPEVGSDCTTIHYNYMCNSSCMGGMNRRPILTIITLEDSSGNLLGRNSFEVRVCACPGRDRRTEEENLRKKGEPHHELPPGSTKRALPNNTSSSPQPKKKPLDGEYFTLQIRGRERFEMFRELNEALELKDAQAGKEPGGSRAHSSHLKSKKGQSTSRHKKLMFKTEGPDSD

For the molecule `CC(C)(Oc1ccc(-c2nc3cc(Cl)ccc3s2)cc1)C(=O)O`, in assay [1], the activation is -19.6%. Moreover, in assay [2], the Potency entry was “inactive”. Moreover, the Potency in assay [3] is 12.6 µM (active); in assay [4] it was 31.6 µM (active); in assay [5], 11.2 µM (active).

For the molecule `COC(=O)c1c(CC=C(C)C)c(OC2OC(CO)C(O)C(O)C2O)c2ccccc2c1OC1OC(CO)C(O)C(O)C1O` (stereo not drawn), the activation in assay [1] is 20.6%. The Potency entry in assay [2] is “inactive”.

`CN(C)CCCCCCNC(=O)c1cccc(-c2cc(O)c3ncccc3c2)c1`: the activation in assay [1] is 0.333%. Besides, the Potency entry in assay [2] and in assay [6] was “inactive” in each case. Moreover, the Potency in assay [3] is 8.96 µM (active).

On to `OC[C@H]1O[C@@H](OC/C=C/c2ccc(O)cc2)[C@H](O)[C@@H](O)[C@@H]1O`, for which the activation in assay [1] was 12.5%. Besides, in assay [2], the Potency entry is “inactive”.

In the case of `C=C1[C@H]2[C@H](O[C@@H]3O[C@H](COC(=O)/C=C/c4cc(OC)c(O)c(OC)c4)[C@@H](O)[C@H](O)[C@H]3O)OC=C(C(=O)O)[C@H]2C[C@@H]1O`, the activation in assay [1] is -10.7%. Further, the Potency entry in assay [2] was “inactive”.

Consider `CC[C@@H](Nc1c(Nc2cccc(C(=O)N(C)C)c2O)c(=O)c1=O)c1ccc(C)o1`, for which the activation in assay [1] was -1.43%. In addition, the Potency result in assay [2] is “inactive”.

Take `COc1cc2nc(N3CCN(C)CC3)nc(NC3CCN(Cc4ccccc4)CC3)c2cc1OC`: the activation in assay [1] was 2.33%. In assay [2], the Potency entry was “inactive”.

With `CC(=O)c1c(C)cc2cccc(O)c2c1O[C@@H]1O[C@H](CO)[C@@H](O)[C@H](O)[C@H]1O`, in assay [1], the activation was -2.29%. Besides, the Potency entry in assay [2] and in assay [6] was “inactive” each time. Further, the Potency in assay [3] was 3.12 µM (active).

The values above are taken from PubChem BioAssay (NCATS).
